Test results from PubChem BioAssay AID1159580 (chemical genetic matrix, 2015).
In all, about 5,500 compounds went through this assay and about 2,000 (36%) were called active. Another 18% or so got no clear call; they are omitted. No stated cut-off is given here; in the data, active means normalized growth mostly below about 0.91 (no sharp cut-off); inconclusive means no clear call, values can overlap the other calls; inactive means mostly above about 0.92. Some of the results follow.

Test: chemical genetic growth profiling, strain panel (AID 1159580);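 further: tested at 20 µM; growth read once vehicle control cultures reached saturation at 30 °C; 1 = growth at the plate median or of vehicle wells; lower values mean less growth of the strain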
Conditions: S. cerevisiae deletion strains, growth OD

Measured: normalized growth

Cn1nc(-c2ccccc2)c(O)c(N=Nc2ccccc2)c1=O
inactive: locus YAR019C, strain CDC15, active compounds read low 0.964 | locus YBL105C, strain PKC1, active compounds read low 0.972 | locus YBR135W, strain CKS1, active compounds read low 0.957 | locus YBR136W, strain MEC1, active compounds read low 0.96 | locus YBR160W, strain CDC28, active compounds read low 0.976 | locus YDL017W, strain CDC7, active compounds read low 0.983 | locus YDL028C, strain MPS1, active compounds read low 0.963 | locus YDL101C, strain DUN1, active compounds read low 0.972 | locus YDL108W, strain KIN28, active compounds read low 0.962 | locus YDL132W, strain cdc53, active compounds read low 0.968 | locus YDL214C, strain PRR2, active compounds read low 0.906 | locus YDR052C, strain DBF4, active compounds read low 0.985 | locus YDR054C, strain cdc34, active compounds read low 0.971 | locus YDR226W, strain ADK1, active compounds read low 0.971 | locus YDR477W, strain SNF1, active compounds read low 0.917 | locus YER123W, strain YCK3, active compounds read low 0.858 | locus YER133W, strain GLC7, active compounds read low 0.898 | locus YFL009W, strain cdc4, active compounds read low 0.969 | locus YFL029C, strain CAK1, active compounds read low 0.969 | locus YFR003C, strain YPI1, active compounds read low 0.971 | locus YFR019W, strain FAB1, active compounds read low 0.898 | locus YFR028C, strain CDC14, active compounds read low 0.974 | locus YGR040W, strain KSS1, active compounds read low 0.905 | locus YGR052W, strain FMP48, active compounds read low 0.998 | locus YGR092W, strain DBF2, active compounds read low 0.913 | locus YHR030C, strain SLT2, active compounds read low 0.931 | locus YHR079C, strain IRE1, active compounds read low 0.982 | locus YHR082C, strain KSP1, active compounds read low 0.964 | locus YHR205W, strain SCH9, active compounds read low 0.943 | locus YIL147C, strain SLN1, active compounds read low 0.964 | locus YJL095W, strain BCK1, active compounds read low 0.993 | locus YJL128C, strain PBS2, active compounds read low 0.95 | locus YJL157C, strain FAR1, active compounds read low 0.89 | locus YJR016C, strain ILV3, active compounds read low 0.976 | locus YJR066W, strain TOR1 (second series), active compounds read low 0.854 | locus YJR066W, strain TOR1, active compounds read low 0.981 | locus YKL048C, strain ELM1, active compounds read low 0.944 | locus YKL067W, strain YNK1, active compounds read low 0.906 | locus YKL101W, strain HSL1, active compounds read low 0.921 | locus YKL193C, strain SDS22, active compounds read low 0.968 | locus YKL203C, strain TOR2, active compounds read low 0.98 | locus YLR113W, strain HOG1, active compounds read low 0.953 | locus YLR133W, strain CKI1, active compounds read low 0.944 | locus YLR403W, strain SFP1, active compounds read low 0.89 | locus YML070W, strain DAK1, active compounds read low 0.885 | locus YMR001C, strain CDC5, active compounds read low 0.961 | locus YMR205C, strain PFK2 (second series), active compounds read low 0.937 | locus YMR277W, strain FCP1, active compounds read low 0.973 | locus YNL006W, strain LST8, active compounds read low 0.967 | locus YNL020C, strain ARK1, active compounds read low 0.927 | locus YNL161W, strain CBK1, active compounds read low 0.965 | locus YNL183C, strain NPR1, active compounds read low 1 | locus YNL207W, strain RIO2, active compounds read low 0.964 | locus YNL222W, strain SSU72, active compounds read low 0.966 | locus YNL307C, strain MCK1 (second series), active compounds read low 0.941 | locus YOL078W, strain AVO1, active compounds read low 0.968 | locus YOL136C, strain PFK27, active compounds read low 0.907 | locus YOR061W, strain CKA2, active compounds read low 0.864 | locus YOR119C, strain RIO1, active compounds read low 0.952 | locus YOR231W, strain MKK1, active compounds read low 0.95 | locus YOR329C, strain SCD5, active compounds read low 0.974 | locus YPL031C, strain PHO85, active compounds read low 0.918 | locus YPL153C, strain RAD53, active compounds read low 0.914 | locus YPL204W, strain HRR25, active compounds read low 0.93 | locus YPL209C, strain IPL1, active compounds read low 0.972 | locus YPL256C, strain CLN2, active compounds read low 0.998 | locus YPR025C, strain CCL1, active compounds read low 0.97 | locus YPR106W, strain ISR1, active compounds read low 0.977 | locus YPR111W, strain DBF20, active compounds read low 0.988 | strain NNK1, active compounds read low 0.966 | strain TSCII, active compounds read low 0.963
